Structures are written as SMILES. About 83,000 compounds went through this panel and 20% of them were active in at least one assay; those are over-represented in the sample as a whole.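 For each line, cells grew in 96-well plates with the test compound present at a single concentration for 48 hours.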 Values without a mark were called inactive. The source made the active and inactive calls. How the source made its calls: active means growth percent below 10; inactive means the rest.

Holding throughout (assay): NCI-60 one-dose screen, 48 h (100 = growth as untreated, 0 = no growth, -100 = all killed)
The test system of one test is HCT-15 colon. The conditions noted are these: 10 µM unless noted.
The next test deals with HT29 colon. The conditions noted are these: 10 µM unless noted.
A further test has as its system SNB-75 CNS. The conditions noted are these: 10 µM unless noted.
The subject of another test is SNB-19 CNS. Conditions: 10 µM unless noted.
In a further test the test system is U251 CNS. The conditions noted are these: 10 µM unless noted.
The next test relates to PC-3 prostate. Conditions: 10 µM unless noted.
The test system of the next test is SK-MEL-5 melanoma. Conditions: 10 µM unless noted.
The next test deals with LOX IMVI melanoma. Conditions: 10 µM.
For a further test, the system named is SK-MEL-28 melanoma. Conditions: 10 µM unless noted.
Another test concerns SK-MEL-2 melanoma. Conditions: 10 µM unless noted.
A further test concerns EKVX NSCLC. The conditions noted are these: 10 µM unless noted.
The subject of the next test is UO-31 renal. The conditions noted are these: 10 µM unless noted.
Another test concerns TK-10 renal. The conditions noted are these: 10 µM unless noted.
The subject of another test is ACHN renal. The conditions noted are these: 10 µM unless noted.
For a further test, the system named is CAKI-1 renal. The conditions noted are these: 10 µM unless noted.
The next test concerns A498 renal. The conditions noted are these: 10 µM unless noted.
A further test concerns CCRF-CEM leukemia. Conditions: 10 µM unless noted.
A further test has as its system MOLT-4 leukemia. The conditions noted are these: 10 µM unless noted.
For a further test, the system named is SN12C renal. The conditions noted are these: 10 µM unless noted.
For another test, the system named is UACC-62 melanoma. Conditions: 10 µM unless noted.

Take `CC(=O)Oc1c(Cl)cccc1-c1ccccc1`: the growth in the test with HCT-15 colon is 108%; in the test with HT29 colon it was 98.1%; with SNB-75 CNS, 103%; in the test on SNB-19 CNS, 98.9%; in the test on U251 CNS, 90%; in the test on PC-3 prostate, 89.5%. For the same molecule, the growth with SK-MEL-5 melanoma is 101%; in the test on LOX IMVI melanoma, 103%; with SK-MEL-28 melanoma, 112%; with SK-MEL-2 melanoma, 98.9%; in the test on EKVX NSCLC it was 103%; with UO-31 renal, 84.8%. Further, the growth was 107% in the test with TK-10 renal; 108% in the test with ACHN renal; 98.3% in the test with CAKI-1 renal; 96.9% in the test with A498 renal; 101% with CCRF-CEM leukemia; 107% with MOLT-4 leukemia.
As for `O=C1NCC2CCCC1C2` (stereo not drawn), the growth with HCT-15 colon is 104%; in the test with HT29 colon, 105%; in the test on SNB-75 CNS, 77.2%; in the test with SNB-19 CNS, 99.6%; with U251 CNS it was 112%; with PC-3 prostate, 114%. Further, the growth in the test on SK-MEL-5 melanoma was 107%; in the test with LOX IMVI melanoma it was 103%; in the test on SK-MEL-28 melanoma it was 110%; in the test with EKVX NSCLC, 118%; in the test with SN12C renal, 101%; in the test on UO-31 renal, 92.7%. The growth in the test on TK-10 renal is 101%; with ACHN renal it was 111%; with A498 renal, 133%; in the test on CCRF-CEM leukemia, 104%; in the test on MOLT-4 leukemia it was 103%.
With `O=S(=O)(O)c1cccnc1`, the growth in the test with HCT-15 colon was 114%; with HT29 colon it was 117%; with SNB-75 CNS, 79.5%; in the test with SNB-19 CNS, 96%; in the test on U251 CNS, 113%; in the test on PC-3 prostate it was 102%. Also, the growth is 103% in the test on SK-MEL-5 melanoma; 108% in the test with LOX IMVI melanoma; 136% with SK-MEL-2 melanoma; 93.7% in the test with EKVX NSCLC; 105% in the test with SN12C renal; 109% in the test with UO-31 renal. The growth was 104% in the test on TK-10 renal; 105% in the test on ACHN renal; 95.2% with CAKI-1 renal; 101% in the test with A498 renal; -41.7% (active) in the test on CCRF-CEM leukemia; 79.6% in the test on MOLT-4 leukemia.
With `Cc1ccccc1NC(=O)Oc1ccc(Cl)cc1C(=O)c1ccccc1`, the growth with HCT-15 colon was 94.1%; with HT29 colon it was 100%; in the test with SNB-75 CNS, 77.7%; in the test on SNB-19 CNS it was 96%; with U251 CNS, 87.6%; in the test with PC-3 prostate it was 95.2%. For the same molecule, the growth is 97.3% in the test with SK-MEL-5 melanoma; 106% in the test on SK-MEL-28 melanoma; 92.6% in the test on SK-MEL-2 melanoma; 96.8% with EKVX NSCLC; 49.1% in the test with UO-31 renal; 113% in the test with TK-10 renal. The growth is 88.1% with ACHN renal; 91.7% in the test with CAKI-1 renal; 107% with A498 renal; 96.5% with CCRF-CEM leukemia; 86.3% in the test on MOLT-4 leukemia.
Take `NC(CSSCC(N)C(=O)O)C(=O)O` (stereo not drawn): the growth in the test on HCT-15 colon is 34.5%; with HT29 colon, 5.05% (active); in the test on SNB-75 CNS it was -3.17% (active); in the test on SNB-19 CNS, -6.03% (active); in the test with U251 CNS it was 27%; with PC-3 prostate, 27.3%. For the same molecule, the growth in the test with UACC-62 melanoma was -19.3% (active); in the test on LOX IMVI melanoma, 18.2%; with SK-MEL-28 melanoma, 18.5%; in the test on SK-MEL-2 melanoma, -8.58% (active); in the test with EKVX NSCLC it was 21.9%; in the test on SN12C renal it was -11.2% (active). For the same molecule, the growth in the test with UO-31 renal is 13.9%; in the test on TK-10 renal, 20.4%; in the test with ACHN renal, -37.8% (active); in the test on CAKI-1 renal it was 11.4%; with A498 renal it was -7.36% (active); with CCRF-CEM leukemia, -10.1% (active). Besides, the growth in the test on MOLT-4 leukemia was -9.51% (active).
On to `CCOc1ccc(C(=O)O)cc1`, for which the growth was 95.7% with HCT-15 colon; 103% with HT29 colon; 89.2% in the test with SNB-75 CNS; 112% with SNB-19 CNS; 103% in the test with U251 CNS; 91.2% in the test with PC-3 prostate. Moreover, the growth in the test with UACC-62 melanoma was 104%; in the test with LOX IMVI melanoma it was 98.7%; in the test with SK-MEL-2 melanoma, 109%; with EKVX NSCLC, 99.6%; in the test with SN12C renal, 113%; in the test on UO-31 renal, 102%. The growth was 99.6% with TK-10 renal; 109% in the test with ACHN renal; 97.9% with CAKI-1 renal; 84.7% in the test with A498 renal; 105% with CCRF-CEM leukemia; 116% in the test with MOLT-4 leukemia.
Regarding `CCN(CC)CCOC(=O)Nc1c(C(C)C)cccc1C(C)C`, the growth is 106% with HCT-15 colon; 92.8% with HT29 colon; 110% in the test on SNB-75 CNS; 99.6% with SNB-19 CNS; 107% in the test on U251 CNS; 95.5% in the test on PC-3 prostate. For the same molecule, the growth is 95.7% in the test on SK-MEL-5 melanoma; 111% with SK-MEL-28 melanoma; 124% with SK-MEL-2 melanoma; 106% with EKVX NSCLC; 105% with SN12C renal; 83.1% in the test on UO-31 renal. The growth in the test on TK-10 renal is 105%; with ACHN renal it was 105%; in the test on CAKI-1 renal, 88.9%; in the test with A498 renal, 118%; in the test on CCRF-CEM leukemia it was 98.4%; in the test on MOLT-4 leukemia, 105%.
For `COc1cc(CC#N)c([N+](=O)[O-])cc1OC`, the growth was 116% in the test on HCT-15 colon; 108% in the test on HT29 colon; 107% with SNB-75 CNS; 109% in the test with SNB-19 CNS; 95.8% with U251 CNS; 101% with PC-3 prostate. The growth is 99.8% with UACC-62 melanoma; 102% with LOX IMVI melanoma; 107% with SK-MEL-28 melanoma; 109% with SK-MEL-2 melanoma; 111% with EKVX NSCLC; 104% in the test with SN12C renal. Also, the growth in the test on UO-31 renal is 96%; with TK-10 renal, 101%; with ACHN renal it was 109%; with CAKI-1 renal it was 102%; with A498 renal, 107%; with CCRF-CEM leukemia, 103%. For the same molecule, in the test on MOLT-4 leukemia, the growth is 94.6%.
On to `Nc1cc(F)ccc1[N+](=O)[O-]`, for which the growth in the test on HCT-15 colon is 102%; with HT29 colon, 109%; in the test with SNB-75 CNS, 85.9%; with SNB-19 CNS, 102%; in the test with U251 CNS, 106%; in the test on PC-3 prostate, 87.5%. For the same molecule, the growth with UACC-62 melanoma is 101%; in the test on LOX IMVI melanoma, 100%; in the test on SK-MEL-28 melanoma, 104%; in the test on SK-MEL-2 melanoma, 114%; with EKVX NSCLC it was 100%; in the test on SN12C renal, 98.6%. Moreover, the growth in the test with UO-31 renal was 94.2%; in the test with TK-10 renal, 104%; in the test on ACHN renal it was 104%; in the test with CAKI-1 renal, 92.2%; with A498 renal, 102%; in the test with CCRF-CEM leukemia, 110%. Moreover, the growth with MOLT-4 leukemia is 109%.

These data come from PubChem BioAssay (NCI).
